Experiment [1] can be described thus: qHTS assay to identify small molecule antagonists of the glucocorticoid receptor (GR) signaling pathway - cell viability counter screen (AID 720693). Note: nearly all actives have a fitted effect of over 55% in size. Note: potency is the fitted concentration of half-maximal effect.
Experiment [2] is described as follows: qHTS assay for identifying genotoxic compounds that show differential cytotoxicity against isogenic chicken DT40 cell lines with known DNA damage response pathways - wild type cell line (AID 743012). Note: nearly all actives have a fitted effect of over 60% in size. Note: potency is the fitted concentration of half-maximal effect. In short, it runs like this:
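Cytotoxicity in repair-proficient parental chicken DT40 cells serves as the comparator for Rad54/Ku70- and Rev3-deficient lines. Cells were exposed to compounds for 40 h at 37 C/5% CO2, and ATP-based luminescence (CellTiter-Glo) measured viability.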
On the technique in general: In qHTS, concentration-response curves come from the screen itself.

The nature of experiment [3]: qHTS assay for identifying genotoxic compounds that show differential cytotoxicity against isogenic chicken DT40 cell lines with known DNA damage response pathways - Rev3 mutant cell line (AID 743014). Note: nearly all actives have a fitted effect of over 55% in size. Note: potency is the fitted concentration of half-maximal effect.
The nature of experiment [4]: qHTS assay for identifying genotoxic compounds that show differential cytotoxicity against isogenic chicken DT40 cell lines with known DNA damage response pathways - Rad54/Ku70 mutant cell line (AID 743015). Note: nearly all actives have a fitted effect of over 60% in size. Note: potency is the fitted concentration of half-maximal effect.
Experiment [5] in a line: qHTS assay to identify small molecule antagonists of the androgen receptor (AR) signaling pathway - cell viability counter screen (AID 743033; note: nearly all actives have a fitted effect of over 45% in size; note: potency is the fitted concentration of half-maximal effect).
Experiment [6] is described as follows: qHTS assay to identify small molecule antagonists of the androgen receptor (AR) signaling pathway using the MDA cell line - cell viability counter screen (AID 743041; note: nearly all actives have a fitted effect of over 45% in size; note: potency is the fitted concentration of half-maximal effect). The method, boiled down:
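Compound exposure lasted 16 h at 37C in MDA-kb2 AR-luc cells stimulated with R1881. Protease-based CellTiter-Fluor reagent was applied for the final 30 min and fluorescence measured.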

Experiment [7] can be described thus: qHTS assay to identify small molecule antagonists of the thyroid receptor (TR) signaling pathway (AID 743065). Note: nearly all actives have a fitted effect of over 55% in size. Note: potency is the fitted concentration of half-maximal effect. In short, it runs like this:
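GH3.TRE-Luc rat pituitary cells (two TREs driving luciferase) were dosed with compound, then stimulated with 1 nM T3 (final) for 23.5 h at 37 C. ONE-Glo luminescence was the read-out, with CellTiter-Fluor fluorescence as the cytotoxicity counter-screen.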

Experiment [8] has as its system thyroid hormone receptor (rat, GH3 cells). Kind of experiment: qHTS assay to identify small molecule agonists of the thyroid receptor (TR) signaling pathway (AID 743066; calls by dose curve).
The nature of experiment [9]: qHTS assay to identify small molecule antagonists of the estrogen receptor alpha (ER-alpha) signaling pathway - cell viability counter screen (AID 743074; calls by dose curve; note: nearly all actives have a fitted effect of over 45% in size; note: potency is the fitted concentration of half-maximal effect).
Experiment [10] deals with Estrogen receptor (Homo sapiens) (UniProt P03372). Description: qHTS assay to identify small molecule agonists of the estrogen receptor alpha (ER-alpha) signaling pathway (AID 743075; calls by dose curve).
Estrogen receptor (Homo sapiens), sequence (P03372 whole entry, looked up): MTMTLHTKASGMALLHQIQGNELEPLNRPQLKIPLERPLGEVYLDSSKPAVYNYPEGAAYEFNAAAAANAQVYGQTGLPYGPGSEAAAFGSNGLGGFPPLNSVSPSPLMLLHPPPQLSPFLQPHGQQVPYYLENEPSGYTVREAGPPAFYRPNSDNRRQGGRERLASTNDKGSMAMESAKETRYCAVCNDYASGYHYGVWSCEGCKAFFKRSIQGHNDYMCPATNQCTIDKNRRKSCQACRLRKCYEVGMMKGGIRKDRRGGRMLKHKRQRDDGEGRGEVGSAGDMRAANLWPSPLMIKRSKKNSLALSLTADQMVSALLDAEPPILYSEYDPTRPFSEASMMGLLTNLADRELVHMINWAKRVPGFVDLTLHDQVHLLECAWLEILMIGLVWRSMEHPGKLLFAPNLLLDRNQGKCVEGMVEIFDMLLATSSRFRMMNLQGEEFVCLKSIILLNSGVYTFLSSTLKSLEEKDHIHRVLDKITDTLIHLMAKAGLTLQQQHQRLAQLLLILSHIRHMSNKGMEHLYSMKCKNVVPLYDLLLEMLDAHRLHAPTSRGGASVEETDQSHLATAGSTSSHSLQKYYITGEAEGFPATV
Experiment [11] can be described thus: qHTS assay to identify small molecule antagonists of the estrogen receptor alpha (ER-alpha) signaling pathway using the BG1 cell line (AID 743080; calls by dose curve;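 note: BG1 cells stimulated with 17beta-estradiol alongside compound; nearly all actives have a fitted effect of over 25% in size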; note: potency is the fitted concentration of half-maximal effect). The method, boiled down: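 After 5 days in phenol-red-free 10% charcoal-stripped FBS medium, BG1-Luc-4E2 cells were seeded, left 24 h at 37 C, co-treated with compounds and 17beta-estradiol for 21.5 h, then assayed for viability and luciferase.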

A short description of experiment [12]: qHTS assay to identify small molecule antagonists of the estrogen receptor alpha (ER-alpha) signaling pathway using the BG1 cell line - cell viability counter screen (AID 743081).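 Note: compound given together with 17beta-estradiol as the ER stimulus; nearly all actives have a fitted effect of over 45% in size.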 Note: potency is the fitted concentration of half-maximal effect.
Another experiment has as its target Aromatase (Homo sapiens) (UniProt P11511). Kind of experiment: qHTS assay to identify aromatase inhibitors (AID 743083). Note: nearly all actives have a fitted effect of over 55% in size. Note: potency is the fitted concentration of half-maximal effect.
The nature of experiment [13]: qHTS assay to identify small molecule antagonists of the thyroid receptor (TR) signaling pathway - cell viability counter screen (AID 743064). Note: nearly all actives have a fitted effect of over 50% in size. Note: potency is the fitted concentration of half-maximal effect. The method, boiled down:
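Rat GH3 pituitary tumor cells stably expressing two TR response elements driving luciferase were plated, rested 4 h, then dosed with library compounds and T3 (1 nM final). After 23.5 h at 37 °C, CellTiter-Fluor was added for 30 min and fluorescence recorded.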

In experiment [14] the target is Estrogen receptor (Homo sapiens) (UniProt P03372). Kind of experiment: qHTS assay to identify small molecule agonists of the estrogen receptor alpha (ER-alpha) signaling pathway using the BG1 cell line (AID 743079). Note: nearly all actives have a fitted effect of over 20% in size. Note: potency is the fitted concentration of half-maximal effect. The following applies: BG1Luc4E2 cells, ERE-luciferase agonist, 22 h; activation: at 70.3 µM (top of the series).
The target is the same in experiment [15]. Kind of experiment: qHTS assay to identify small molecule antagonists of the estrogen receptor alpha (ER-alpha) signaling pathway (AID 743069; active = well fitted curve in the direction sought with a large enough effect in the signal ratio in the repeat runs, not every such curve was filed as active; the % refers to the signal ratio). In short, it runs like this: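 In this cell-based reporter format, GripTite HEK293 cells harbouring ER-alpha-UAS-bla were grown overnight with 2% charcoal-stripped FBS, dosed with DMSO-dissolved compounds, then challenged with 17beta-estradiol. After 18 hr at 37C, beta-lactamase activity was detected by FRET fluorescence.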

Here are results for ten molecules from PubChem BioAssay (Tox21).

Records with an inconclusive call do not appear. A number with no mark means an inactive call. Activity calls are given as the source filed them. Unless noted, calls come from the whole dose curve; as a rule, active = well fitted curve in the direction sought with a large enough effect in the repeat runs; inconclusive = weak or mixed curves; inactive = no such curve, though single readings can be large; an effect the other way counts as inactive or inconclusive.

Aromatase (Homo sapiens), sequence (P11511 whole entry, looked up): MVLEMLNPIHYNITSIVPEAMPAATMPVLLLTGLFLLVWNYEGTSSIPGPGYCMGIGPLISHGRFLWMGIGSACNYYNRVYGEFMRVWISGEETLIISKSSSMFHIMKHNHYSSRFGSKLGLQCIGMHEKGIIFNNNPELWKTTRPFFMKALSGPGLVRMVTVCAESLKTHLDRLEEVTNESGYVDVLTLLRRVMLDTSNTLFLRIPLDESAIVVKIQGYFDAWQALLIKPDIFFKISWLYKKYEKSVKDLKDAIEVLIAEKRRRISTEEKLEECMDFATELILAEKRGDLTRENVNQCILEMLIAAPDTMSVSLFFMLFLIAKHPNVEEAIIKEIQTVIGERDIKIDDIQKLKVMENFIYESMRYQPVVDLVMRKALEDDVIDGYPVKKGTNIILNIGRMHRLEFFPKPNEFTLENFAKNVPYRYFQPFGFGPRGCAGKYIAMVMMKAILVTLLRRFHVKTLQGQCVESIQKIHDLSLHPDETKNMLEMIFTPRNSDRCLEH

Regarding `CC1(C)[C@H](/C=C2\CCSC2=O)[C@@H]1C(=O)OCc1coc(Cc2ccccc2)c1`, the Potency result in experiment [1], in experiment [5], in experiment [6], in experiment [8], in experiment [9] and in experiment [10] was “inactive” in each case. For the same molecule, the Potency result (in experiment [12]; in the experiment with Aromatase (Homo sapiens)) was “inactive” each time. Moreover, the Potency is 6.86 µM (active) in experiment [2]; 5.45 µM (active) in experiment [3]; 10.9 µM (active) in experiment [4]; 43.3 µM (active) in experiment [7]; 68.6 µM (active) in experiment [11].
Consider `CN`, for which the Potency result in experiment [1], in experiment [2], in experiment [3], in [4], in [5] and in experiment [6] was “inactive” throughout. For the same molecule, the Potency entry (in experiment [13]; in experiment [8]; in experiment [9]; in experiment [12]; in the experiment with Aromatase (Homo sapiens)) was “inactive” each time.
Consider `CC[C@H](C)[C@H]1O[C@]2(C=C[C@@H]1C)C[C@@H]1C[C@@H](C/C=C(\C)[C@@H](O[C@H]3C[C@H](OC)[C@@H](O[C@H]4C[C@H](OC)[C@@H](NC)[C@H](C)O4)[C@H](C)O3)[C@@H](C)/C=C/C=C3\CO[C@@H]4[C@H](O)C(C)=C[C@@H](C(=O)O1)[C@]34O)O2`, for which the Potency in [1] was 12.3 µM (active); in experiment [2], 0.686 µM (active); in experiment [3], 0.686 µM (active); in [4], 0.864 µM (active); in experiment [5], 2.19 µM (active); in [6], 21.7 µM (active). Besides, the Potency in experiment [13] is 1.22 µM (active); in [9] it was 13.8 µM (active); in experiment [12] it was 30.6 µM (active); with Aromatase (Homo sapiens), 4.86 µM (active).
Turning to `[Cl-].[Cl-].[Sn+2]`, the Potency result in experiment [1], in experiment [2], in experiment [3], in experiment [4], in [5] and in [6] was “inactive” in each case. Further, the Potency entry (in experiment [7]; in experiment [8]; in experiment [9]; with Aromatase (Homo sapiens)) was “inactive” in each case.
As to `[Cl-].[Cl-].[Cl-].[Yb+3]`, the Potency entry in [1], in [2], in [3], in experiment [4], in experiment [5] and in experiment [6] was “inactive” each time. For the same molecule, the Potency result (in experiment [7]; in [8]; in experiment [9]; in experiment [12]; with Aromatase (Homo sapiens)) was “inactive” each time.
For `O=C(O)[C@H](O)[C@@H](O)C(=O)O`, the Potency result in [1], in [2], in experiment [3], in experiment [4], in [5] and in [6] was “inactive” each time. In addition, the Potency result in experiment [13], in experiment [8], in experiment [9], in [10], in experiment [14] and in experiment [11] was “inactive” in each case. The Potency entry (in experiment [12]; with Aromatase (Homo sapiens)) was “inactive” throughout.
Consider `Brc1ccc(Oc2ccc(Br)cc2Br)c(Br)c1`, for which the Potency result in [1], in [2], in experiment [3], in [4], in experiment [5] and in [6] was “inactive” throughout. Also, the Potency entry (in experiment [8]; in experiment [9]; in experiment [10]; in [12]; in the experiment with Aromatase (Homo sapiens)) was “inactive” in each case. Besides, in [14], the Potency is 19.4 µM (active).
With `COC(=O)c1cc(Oc2ccc(Cl)cc2Cl)ccc1[N+](=O)[O-]`, the Potency entry in experiment [1], in [5], in experiment [6], in [8], in experiment [9] and in experiment [12] was “inactive” in each case. The Potency is 9.69 µM (active) in [2], 12.2 µM (active) in experiment [3], 24.3 µM (active) in experiment [4] and 61.1 µM (active) in experiment [7].
Consider `CCCCc1ccccc1`, for which the Potency result in experiment [1], in experiment [2], in experiment [3], in experiment [4], in experiment [5] and in experiment [6] was “inactive” in each case. For the same molecule, the Potency result in [7], in experiment [8], in [15], in [9], in experiment [10] and in [14] was “inactive” in each case. Further, the Potency result (in [12]; with Aromatase (Homo sapiens)) was “inactive” throughout.
For `[O]=[Cr][O][Cr]=[O]`, the Potency result in experiment [1], in experiment [2], in experiment [3], in [4], in [5] and in [6] was “inactive” throughout. For the same molecule, the Potency result in experiment [13], in experiment [8], in experiment [15], in experiment [9], in experiment [10] and in experiment [14] was “inactive” in each case. The Potency entry (in experiment [12]; in the experiment with Aromatase (Homo sapiens)) was “inactive” in each case.
